Data published in the antibiotic and cytotoxicity screens of Wong et al. (2023).
In all, about 39,000 compounds went through this assay and about 3,300 (8.5%) were called active. This excerpt belongs to a sample that is enriched for actives.

Tested on: HepG2
Experiment: cytotoxicity call (relative viability < 0.9)
Conditions: 10 µM

SMILES	cytotoxicity call
C[C@@H]1CN([C@H](C)CO)C(=O)c2cc(-c3cccnc3)cnc2O[C@@H]1CN(C)C(=O)Nc1ccc2c(c1)OCO2	inactive
CO[C@H]1CN(C)C(=O)c2ccc(NS(=O)(=O)c3cn(C)cn3)cc2OC[C@H](C)N(CC2CC2)C[C@H]1C	inactive
C[C@@H]1CN([C@@H](C)CO)C(=O)c2cc(NC(=O)Nc3ccccc3)ccc2O[C@H]1CN(C)CC1CCCCC1	inactive
Cc1ccc(S(=O)(=O)N(C)C[C@@H]2OCCCC[C@@H](C)Oc3ccc(NS(=O)(=O)c4ccc(F)cc4)cc3C(=O)N([C@@H](C)CO)C[C@@H]2C)cc1	inactive
O[C@H]1CCN(c2nccs2)C1	inactive
Cc1ccc([C@@H](N)c2ccncc2)cc1	inactive
COCC(=O)Nc1ccc2c(c1)C(=O)N(C)C[C@H](OC)[C@H](C)CN(Cc1ccccc1OC)[C@H](C)CO2	inactive
O=c1c(O)c(-c2ccc(O)c(O)c2)oc2cc(O)ccc12	active
C[C@H](CO)N1C[C@H](C)[C@@H](CN(C)C(=O)c2cnccn2)Oc2ncc(/C=C/c3ccccc3)cc2C1=O	inactive
CN(CP(=O)(O)CN1CCOCC1)S(C)(=O)=O	inactive
COc1ccc(S(=O)(=O)Nc2ccc3c(c2)C(=O)N([C@H](C)CO)C[C@@H](C)[C@@H](CN(C)Cc2ccc(Oc4ccccc4)cc2)O3)cc1	inactive
COc1ccsc1C(N)=O	inactive
C[C@@H]1CN([C@H](C)CO)C(=O)c2cc(NC(=O)Nc3ccc(F)cc3)ccc2O[C@H]1CN(C)Cc1ccc(C(F)(F)F)cc1	active
Cc1cnc(CNC(=O)c2c(=O)c3ccc(N4CCCN(C)CC4)nc3n3c2sc2ccccc23)cn1	inactive
C[C@@H]1CCCCO[C@@H](CN(C)S(=O)(=O)c2ccc(Cl)cc2)[C@@H](C)CN([C@@H](C)CO)C(=O)c2cc(NC(=O)Cc3ccccc3)ccc2O1	inactive
Cc1cccc(NC(=O)Nc2ccc3c(c2)C(=O)N(C)[C@H]2CC[C@H](CC(=O)NCc4ccccc4Cl)O[C@H]2CO3)c1	inactive
C[C@@H]1CN([C@@H](C)CO)C(=O)c2cccc(NC(=O)c3cnccn3)c2O[C@H]1CN(C)C(=O)NC1CCCCC1	inactive
C[C@@H]1CN([C@H](C)CO)C(=O)c2cc(C3=CCCC3)cnc2O[C@@H]1CN(C)S(=O)(=O)c1cn(C)cn1	inactive
COc1cccc(NC(=O)N(C)C[C@@H]2Oc3cc(Br)ccc3S(=O)(=O)N([C@@H](C)CO)C[C@H]2C)c1	inactive
O=C(O)c1csc2c1CCCCC2	inactive
C[C@@H]1CCCCO[C@@H](CN(C)CC2CCCCC2)[C@H](C)CN([C@@H](C)CO)C(=O)c2cc(NC(=O)Cc3ccccc3)ccc2O1	inactive
COc1ccc(S(=O)(=O)N(C)C[C@H]2OCCCC[C@H](C)Oc3ccc(NC(=O)Nc4ccc(C(F)(F)F)cc4)cc3C(=O)N([C@H](C)CO)C[C@@H]2C)cc1	active

SMILES	cytotoxicity call
CNC(=O)Cc1cnc(N)s1	inactive
Cc1ccc(S(=O)(=O)N2C[C@H](O)COC[C@@H]3O[C@@H](CC(=O)N4CCc5ccccc5C4)CC[C@H]32)cc1	inactive
C=CCNC(=O)[C@@H]1[C@H]2C(=O)O[C@H](c3ccccc3)[C@H](c3ccccc3)N2[C@H](c2ccccc2OCCO)[C@@]12C(=O)Nc1ccc(C#CC3=CCCCC3)cc12	inactive
CO[C@@H]1CN(C)C(=O)c2ccc(NC(=O)C3CC3)cc2OC[C@H](C)N(C(=O)C2CCOCC2)C[C@H]1C	inactive
Cc1ccc(S(=O)(=O)Nc2ccc3c(c2)C(=O)N([C@@H](C)CO)C[C@@H](C)[C@H](CN(C)Cc2ccc(C(F)(F)F)cc2)O3)cc1	inactive
C[C@H]1CN([C@@H](C)CO)C(=O)Cc2cc(NS(=O)(=O)c3ccccc3)ccc2O[C@H]1CN(C)S(C)(=O)=O	inactive
O=C(Nc1ccc(C(F)(F)F)cc1)Nc1ccc2c(c1)[C@@H]1C[C@@H](CC(=O)N3CCc4ccccc4C3)O[C@H](CO)[C@@H]1O2	active
COc1cc2ncnc(Nc3ccc(F)c(Cl)c3)c2cc1OCCCN1CCOCC1	active
COc1ccc(-c2cc(=O)c3c(O)cc(OC)cc3o2)cc1	inactive
C[C@H](CO)N1C[C@H](C)[C@H](CN(C)C(=O)Nc2cccc3ccccc23)Oc2ccc(NS(=O)(=O)c3ccccc3)cc2C1=O	inactive
C[C@@H]1CCCCO[C@H](CN(C)C(=O)Nc2ccc(F)cc2)[C@H](C)CN([C@H](C)CO)C(=O)c2cc(NC(=O)Nc3ccc(C(F)(F)F)cc3)ccc2O1	inactive
Cc1ccc(S(=O)(=O)Nc2ccc3c(c2)CC(=O)N([C@H](C)CO)C[C@@H](C)[C@@H](CN(C)Cc2ccc(Cl)c(Cl)c2)O3)cc1	active
C[C@@H]1CCCCO[C@@H](CN(C)Cc2ccc(Cl)c(Cl)c2)[C@@H](C)CN([C@@H](C)CO)C(=O)c2cc(NC(=O)Nc3cccc4ccccc34)ccc2O1	active
COc1ccc(NC(=O)N(C)C[C@@H]2Oc3ccc(NS(C)(=O)=O)cc3C(=O)N([C@H](C)CO)C[C@H]2C)cc1	inactive
C[C@@H]1CN([C@@H](C)CO)C(=O)c2cc(NS(=O)(=O)c3ccc(Cl)cc3)ccc2O[C@@H](C)CCCCO[C@H]1CN(C)C(=O)Cc1ccccc1	inactive
C[C@H](CO)N1C[C@H](C)[C@H](CN(C)C(=O)c2cccnc2)Oc2ncc(-c3ccc(C(=O)N(C)C)cc3)cc2C1=O	inactive
CCCOc1ccnc2c1c(=O)n(C)c(=O)n2C	inactive
C[C@@H]1CN([C@@H](C)CO)S(=O)(=O)c2ccc(C#Cc3ccccc3)cc2O[C@@H]1CN(C)S(=O)(=O)c1ccccc1F	inactive
CC(C)C[C@@H](NC(=O)[C@@H](C)N)C(=O)O	inactive
COc1cccc(NC(=O)N(C)C[C@H]2Oc3cc(C#CC4(O)CCCC4)ccc3S(=O)(=O)N([C@@H](C)CO)C[C@@H]2C)c1	inactive
COc1ccc(-c2cc(=O)c3c(OC)cc(OC)cc3o2)cc1	inactive
C[C@H]1CN([C@@H](C)CO)C(=O)CCCn2nncc2CO[C@@H]1CN(C)C(=O)Nc1ccccc1C(F)(F)F	inactive

SMILES	cytotoxicity call
C[C@H](CO)N1C[C@H](C)[C@H](CN(C)Cc2ccc(C(F)(F)F)cc2)Oc2ccc(NS(C)(=O)=O)cc2CC1=O	inactive
C[C@@H]1CCCCO[C@H](CN(C)C(=O)Nc2ccc(F)cc2)[C@H](C)CN([C@H](C)CO)C(=O)c2cc(NS(=O)(=O)c3ccc(Cl)cc3)ccc2O1	inactive
CC(C)N(CCOc1c(Br)cc(/C=C/C(=O)NCCCOc2c(Br)cc(CCN(C)C)cc2Br)cc1Br)C(C)C	active
C[C@@H]1CN([C@@H](C)CO)C(=O)Cc2cc(NC(=O)Cc3ccccc3)ccc2O[C@H]1CN(C)C(=O)Nc1ccc(C(F)(F)F)cc1	inactive
C[C@@H]1CCCCO[C@@H](CN(C)Cc2ccc(Cl)c(Cl)c2)[C@H](C)CN([C@H](C)CO)C(=O)c2cc(NS(=O)(=O)c3ccccc3)ccc2O1	active
C[C@H]1CN([C@@H](C)CO)C(=O)c2cccc(NC(=O)Nc3ccccc3)c2O[C@H]1CN(C)Cc1ccc(C(=O)Nc2ccccc2N)cc1	active
C[C@H](CO)N1C[C@H](C)[C@H](CN(C)Cc2ccc(Oc3ccccc3)cc2)Oc2c(NC(=O)C3CCCCC3)cccc2C1=O	inactive
Cc1noc(C)c1S(=O)(=O)Nc1ccc2c(c1)CC(=O)N([C@@H](C)CO)C[C@@H](C)[C@@H](CN(C)C(=O)NC1CCCCC1)O2	inactive
C[C@H]1CCCCO[C@@H](CN(C)C(=O)NC2CCCCC2)[C@@H](C)CN([C@@H](C)CO)C(=O)c2cc(NC(=O)CCC(F)(F)F)ccc2O1	inactive
CCN(CC)CCOC(=O)c1ccc(N)cc1.Cl	inactive
C[C@@H]1CCCCO[C@@H](CN(C)Cc2ccc(C(=O)O)cc2)[C@H](C)CN([C@H](C)CO)C(=O)c2cc(NS(=O)(=O)c3cccs3)ccc2O1	inactive
COc1ccc(CN(C)C[C@H]2Oc3ccc(NC(=O)Nc4cccc5ccccc45)cc3C(=O)N([C@@H](C)CO)C[C@@H]2C)cc1	inactive
C[C@@H]1CN([C@H](C)CO)C(=O)c2cc(NS(=O)(=O)c3ccccc3)ccc2O[C@@H](C)CCCCO[C@@H]1CN(C)S(=O)(=O)c1ccc(Cl)cc1	inactive
Cc1cc(C)n(-c2ccc(=O)n(CC(=O)N3CCN(S(=O)(=O)c4ccc(F)cc4)CC3)n2)n1	inactive
COc1ccc(NC(=O)Nc2ccc3c(c2)C(=O)N([C@@H](C)CO)C[C@@H](C)[C@@H](CN(C)Cc2ccccc2)OCCCC[C@H](C)O3)cc1	inactive
C[C@@H]1CN([C@H](C)CO)C(=O)c2cccc(NS(=O)(=O)c3ccc(F)cc3)c2O[C@H]1CN(C)C(=O)Nc1cccc2ccccc12	inactive
C[C@H](CO)N1C[C@H](C)[C@@H](CN(C)Cc2ccc(Oc3ccccc3)cc2)Oc2c(NS(=O)(=O)c3ccc(F)cc3)cccc2C1=O	inactive
COc1ccc(CN(C)C[C@H]2Oc3ccc(NC(=O)CCCCCC(=O)Nc4ccccc4N)cc3CC(=O)N([C@@H](C)CO)C[C@@H]2C)cc1	inactive
CN(C)C(=O)C[C@@H]1CC[C@@H]2[C@H](COC[C@@H](O)CN2S(=O)(=O)c2ccccc2)O1	inactive
C[C@H]1CN([C@@H](C)CO)S(=O)(=O)c2ccc(-c3ccncc3)cc2O[C@@H]1CN(C)S(=O)(=O)c1ccccc1F	inactive
COc1ccc(C#Cc2ccc3c(c2)O[C@H](CN(C)S(=O)(=O)c2ccccc2F)[C@H](C)CN([C@@H](C)CO)S3(=O)=O)cc1	inactive
